Source: ChEMBL document CHEMBL1961873, “Compounds: GSK PKIS; Assays: Nanosyn kinase panel” (2012)

Assays:
[1] = target: T1, Inhibitor of nuclear factor kappa-B kinase subunit epsilon (Homo sapiens) (UniProt Q14164); conditions: at 1 µM;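 note: reported values are averaged percent inhibition figures against human IKKε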
T1 sequence (whole entry): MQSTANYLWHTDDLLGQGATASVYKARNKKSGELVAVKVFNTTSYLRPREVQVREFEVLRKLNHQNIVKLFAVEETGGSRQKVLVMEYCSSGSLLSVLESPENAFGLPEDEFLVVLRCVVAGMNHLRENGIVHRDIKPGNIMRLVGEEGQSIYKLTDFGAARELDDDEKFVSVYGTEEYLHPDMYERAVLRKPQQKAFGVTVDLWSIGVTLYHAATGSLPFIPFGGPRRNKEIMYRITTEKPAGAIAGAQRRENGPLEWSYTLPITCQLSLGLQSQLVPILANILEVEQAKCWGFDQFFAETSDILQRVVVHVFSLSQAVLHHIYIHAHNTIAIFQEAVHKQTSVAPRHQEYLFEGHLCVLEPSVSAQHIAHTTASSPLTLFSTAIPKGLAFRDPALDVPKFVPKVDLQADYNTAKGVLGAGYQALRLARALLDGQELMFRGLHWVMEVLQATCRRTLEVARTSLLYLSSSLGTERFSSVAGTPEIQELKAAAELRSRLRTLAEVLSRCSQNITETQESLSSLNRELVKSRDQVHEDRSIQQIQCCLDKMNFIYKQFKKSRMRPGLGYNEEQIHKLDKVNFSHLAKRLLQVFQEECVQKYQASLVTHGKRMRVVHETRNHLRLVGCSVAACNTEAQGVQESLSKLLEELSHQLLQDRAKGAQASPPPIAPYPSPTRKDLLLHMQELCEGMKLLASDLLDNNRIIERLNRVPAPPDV

[2] = target: T2, Serine/threonine-protein kinase Nek1 (Homo sapiens) (UniProt Q96PY6); conditions: at 0.1 µM
T2 sequence (whole entry): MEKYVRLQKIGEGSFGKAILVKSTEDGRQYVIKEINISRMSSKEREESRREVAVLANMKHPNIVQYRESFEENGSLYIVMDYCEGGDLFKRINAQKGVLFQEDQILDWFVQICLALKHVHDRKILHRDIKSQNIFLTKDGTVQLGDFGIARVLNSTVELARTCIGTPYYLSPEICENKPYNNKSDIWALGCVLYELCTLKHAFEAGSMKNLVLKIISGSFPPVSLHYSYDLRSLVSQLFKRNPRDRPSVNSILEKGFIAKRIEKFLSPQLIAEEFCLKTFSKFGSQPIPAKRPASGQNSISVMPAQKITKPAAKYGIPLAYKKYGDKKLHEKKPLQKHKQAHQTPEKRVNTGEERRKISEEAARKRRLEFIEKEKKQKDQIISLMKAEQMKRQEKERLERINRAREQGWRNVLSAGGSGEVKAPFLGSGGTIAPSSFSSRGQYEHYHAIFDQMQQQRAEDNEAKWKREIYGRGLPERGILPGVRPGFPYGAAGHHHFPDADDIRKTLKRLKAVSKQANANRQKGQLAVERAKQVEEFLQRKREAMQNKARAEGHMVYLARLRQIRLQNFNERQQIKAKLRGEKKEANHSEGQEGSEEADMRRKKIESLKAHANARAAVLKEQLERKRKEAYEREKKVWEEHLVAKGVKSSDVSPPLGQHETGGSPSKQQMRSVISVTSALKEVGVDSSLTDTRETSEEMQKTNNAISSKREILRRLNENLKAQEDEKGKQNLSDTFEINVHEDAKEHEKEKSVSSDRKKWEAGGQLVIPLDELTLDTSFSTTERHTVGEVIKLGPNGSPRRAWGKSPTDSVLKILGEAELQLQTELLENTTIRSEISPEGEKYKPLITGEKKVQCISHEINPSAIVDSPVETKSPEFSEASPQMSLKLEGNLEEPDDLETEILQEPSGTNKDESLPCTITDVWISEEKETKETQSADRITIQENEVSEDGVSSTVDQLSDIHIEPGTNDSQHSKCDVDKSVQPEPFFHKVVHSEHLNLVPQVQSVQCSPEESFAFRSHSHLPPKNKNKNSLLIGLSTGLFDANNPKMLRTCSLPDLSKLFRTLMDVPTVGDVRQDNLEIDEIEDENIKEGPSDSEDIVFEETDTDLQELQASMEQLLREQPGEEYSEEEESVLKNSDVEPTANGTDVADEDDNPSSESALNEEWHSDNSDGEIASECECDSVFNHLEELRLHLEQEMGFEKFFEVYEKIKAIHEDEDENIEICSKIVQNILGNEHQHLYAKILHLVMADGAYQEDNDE

[3] = target: T2, Serine/threonine-protein kinase Nek1 (Homo sapiens); conditions: at 1 µM
[4] = target: T3, Serine/threonine-protein kinase Nek2 (Homo sapiens) (UniProt P51955); conditions: at 0.1 µM
T3 sequence (whole entry): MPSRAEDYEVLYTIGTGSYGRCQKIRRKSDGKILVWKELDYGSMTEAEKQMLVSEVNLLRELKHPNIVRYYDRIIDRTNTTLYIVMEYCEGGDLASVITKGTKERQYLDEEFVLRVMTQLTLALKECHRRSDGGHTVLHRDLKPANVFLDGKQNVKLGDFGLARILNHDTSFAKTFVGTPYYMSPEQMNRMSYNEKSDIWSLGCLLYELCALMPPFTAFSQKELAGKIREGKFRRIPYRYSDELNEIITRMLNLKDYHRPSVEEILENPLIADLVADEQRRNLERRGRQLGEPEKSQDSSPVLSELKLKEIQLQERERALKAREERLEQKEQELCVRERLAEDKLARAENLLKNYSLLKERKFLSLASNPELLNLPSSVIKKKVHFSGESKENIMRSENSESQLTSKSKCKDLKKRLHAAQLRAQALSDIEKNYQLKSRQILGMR

[5] = target: T3, Serine/threonine-protein kinase Nek2 (Homo sapiens); conditions: at 1 µM
[6] = target: Serine/threonine-protein kinase Nek6 (Homo sapiens) (UniProt Q9HC98); conditions: at 0.1 µM
Sequence of Serine/threonine-protein kinase Nek6 (Homo sapiens) (Q9HC98 whole entry): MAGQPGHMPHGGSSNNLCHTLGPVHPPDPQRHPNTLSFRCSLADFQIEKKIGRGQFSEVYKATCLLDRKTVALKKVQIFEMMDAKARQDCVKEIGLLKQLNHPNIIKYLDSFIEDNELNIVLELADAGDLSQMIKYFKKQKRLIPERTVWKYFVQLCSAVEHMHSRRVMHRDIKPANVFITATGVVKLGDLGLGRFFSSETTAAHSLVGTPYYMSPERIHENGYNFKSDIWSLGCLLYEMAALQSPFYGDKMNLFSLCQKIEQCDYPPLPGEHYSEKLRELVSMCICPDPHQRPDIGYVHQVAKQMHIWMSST

[7] = target: Serine/threonine-protein kinase Nek6 (Homo sapiens) (UniProt Q9HC98); conditions: at 1 µM
[8] = target: Serine/threonine-protein kinase Nek7 (Homo sapiens) (UniProt Q8TDX7); conditions: at 0.1 µM
Sequence of Serine/threonine-protein kinase Nek7 (Homo sapiens) (Q8TDX7 whole entry, looked up): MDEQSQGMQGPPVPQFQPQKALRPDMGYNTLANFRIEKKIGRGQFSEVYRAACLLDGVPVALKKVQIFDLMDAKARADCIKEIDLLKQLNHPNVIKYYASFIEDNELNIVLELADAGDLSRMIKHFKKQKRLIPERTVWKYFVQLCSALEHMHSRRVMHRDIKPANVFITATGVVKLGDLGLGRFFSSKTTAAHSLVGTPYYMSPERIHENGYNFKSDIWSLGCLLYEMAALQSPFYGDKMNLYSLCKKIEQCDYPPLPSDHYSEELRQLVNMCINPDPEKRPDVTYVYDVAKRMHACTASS

[9] = target: Serine/threonine-protein kinase Nek7 (Homo sapiens) (UniProt Q8TDX7); conditions: at 1 µM
[10] = target: T4, Serine/threonine-protein kinase Nek9 (Homo sapiens) (UniProt Q8TD19); conditions: at 0.1 µM
T4 sequence (whole entry): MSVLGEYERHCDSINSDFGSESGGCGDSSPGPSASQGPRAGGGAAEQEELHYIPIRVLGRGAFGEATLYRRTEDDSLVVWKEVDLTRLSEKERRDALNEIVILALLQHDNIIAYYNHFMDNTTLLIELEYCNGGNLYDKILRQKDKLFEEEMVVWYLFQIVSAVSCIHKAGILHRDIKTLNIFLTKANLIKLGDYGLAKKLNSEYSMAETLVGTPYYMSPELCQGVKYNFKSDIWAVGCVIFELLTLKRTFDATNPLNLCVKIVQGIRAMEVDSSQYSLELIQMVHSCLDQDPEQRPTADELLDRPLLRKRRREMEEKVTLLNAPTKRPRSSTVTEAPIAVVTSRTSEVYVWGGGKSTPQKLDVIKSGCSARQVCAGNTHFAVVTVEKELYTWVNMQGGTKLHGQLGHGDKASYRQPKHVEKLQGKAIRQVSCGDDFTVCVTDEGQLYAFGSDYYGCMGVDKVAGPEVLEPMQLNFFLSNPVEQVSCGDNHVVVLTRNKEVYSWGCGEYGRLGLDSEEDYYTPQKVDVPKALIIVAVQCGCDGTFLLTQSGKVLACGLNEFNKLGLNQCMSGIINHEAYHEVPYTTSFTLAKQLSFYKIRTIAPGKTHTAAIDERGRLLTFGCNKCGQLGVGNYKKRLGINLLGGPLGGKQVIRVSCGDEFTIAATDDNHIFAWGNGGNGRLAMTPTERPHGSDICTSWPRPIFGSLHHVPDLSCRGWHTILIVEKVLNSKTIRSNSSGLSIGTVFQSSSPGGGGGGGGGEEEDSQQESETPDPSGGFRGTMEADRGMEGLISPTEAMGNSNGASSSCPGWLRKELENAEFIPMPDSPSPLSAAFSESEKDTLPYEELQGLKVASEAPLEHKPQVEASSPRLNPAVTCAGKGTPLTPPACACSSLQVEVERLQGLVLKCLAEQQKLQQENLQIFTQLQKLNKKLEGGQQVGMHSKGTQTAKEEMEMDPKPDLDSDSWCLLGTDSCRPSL

[11] = target: T4, Serine/threonine-protein kinase Nek9 (Homo sapiens); conditions: at 1 µM
[12] = target: Serine/threonine-protein kinase PLK1 (Homo sapiens) (UniProt P53350); conditions: at 0.1 µM
Sequence of Serine/threonine-protein kinase PLK1 (Homo sapiens) (P53350 whole entry): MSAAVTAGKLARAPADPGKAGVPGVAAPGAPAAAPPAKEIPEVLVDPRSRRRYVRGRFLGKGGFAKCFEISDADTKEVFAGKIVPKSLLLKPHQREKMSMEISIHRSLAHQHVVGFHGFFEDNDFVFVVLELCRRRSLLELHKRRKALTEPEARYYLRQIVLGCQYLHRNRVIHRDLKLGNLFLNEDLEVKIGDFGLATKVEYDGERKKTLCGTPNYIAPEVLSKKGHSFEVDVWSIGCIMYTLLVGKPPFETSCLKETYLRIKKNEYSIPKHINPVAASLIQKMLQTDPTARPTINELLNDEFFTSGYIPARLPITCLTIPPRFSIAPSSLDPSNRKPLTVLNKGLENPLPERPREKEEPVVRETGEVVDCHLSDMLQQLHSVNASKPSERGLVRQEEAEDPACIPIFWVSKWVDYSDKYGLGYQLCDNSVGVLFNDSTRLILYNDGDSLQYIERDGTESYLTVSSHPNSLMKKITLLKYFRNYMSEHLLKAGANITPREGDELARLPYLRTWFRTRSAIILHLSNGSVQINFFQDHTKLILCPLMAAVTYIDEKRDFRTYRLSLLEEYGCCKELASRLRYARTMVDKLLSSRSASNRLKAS

[13] = target: Serine/threonine-protein kinase PLK1 (Homo sapiens) (UniProt P53350); conditions: at 1 µM
[14] = target: T5, Dual specificity protein kinase TTK (Homo sapiens) (UniProt P33981); conditions: at 0.1 µM
T5 sequence (whole entry): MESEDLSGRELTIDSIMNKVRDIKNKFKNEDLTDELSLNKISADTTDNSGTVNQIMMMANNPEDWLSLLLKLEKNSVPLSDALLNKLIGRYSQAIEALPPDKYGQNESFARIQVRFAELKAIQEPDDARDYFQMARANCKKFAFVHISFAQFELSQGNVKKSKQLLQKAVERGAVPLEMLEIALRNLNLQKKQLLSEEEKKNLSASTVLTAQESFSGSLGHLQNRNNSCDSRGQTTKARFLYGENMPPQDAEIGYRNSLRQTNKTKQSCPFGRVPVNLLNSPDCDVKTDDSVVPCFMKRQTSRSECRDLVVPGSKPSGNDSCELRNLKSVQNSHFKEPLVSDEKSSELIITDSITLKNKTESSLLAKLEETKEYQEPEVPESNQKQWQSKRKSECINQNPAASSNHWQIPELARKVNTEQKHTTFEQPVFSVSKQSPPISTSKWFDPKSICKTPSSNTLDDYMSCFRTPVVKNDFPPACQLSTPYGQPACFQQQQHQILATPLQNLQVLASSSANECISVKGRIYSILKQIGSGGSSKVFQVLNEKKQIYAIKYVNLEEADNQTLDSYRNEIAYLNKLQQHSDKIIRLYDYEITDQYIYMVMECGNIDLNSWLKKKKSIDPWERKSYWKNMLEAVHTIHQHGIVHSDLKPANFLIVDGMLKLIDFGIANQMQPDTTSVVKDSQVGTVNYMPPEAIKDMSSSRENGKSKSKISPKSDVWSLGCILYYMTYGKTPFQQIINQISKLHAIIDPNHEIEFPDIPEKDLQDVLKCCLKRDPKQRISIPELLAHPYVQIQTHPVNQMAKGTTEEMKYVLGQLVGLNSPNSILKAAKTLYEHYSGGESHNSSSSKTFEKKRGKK

[15] = system: T6, Receptor-type tyrosine-protein kinase FLT3 (Homo sapiens), P36888 [D835Y]; conditions: at 1 µM
T6 sequence (whole entry): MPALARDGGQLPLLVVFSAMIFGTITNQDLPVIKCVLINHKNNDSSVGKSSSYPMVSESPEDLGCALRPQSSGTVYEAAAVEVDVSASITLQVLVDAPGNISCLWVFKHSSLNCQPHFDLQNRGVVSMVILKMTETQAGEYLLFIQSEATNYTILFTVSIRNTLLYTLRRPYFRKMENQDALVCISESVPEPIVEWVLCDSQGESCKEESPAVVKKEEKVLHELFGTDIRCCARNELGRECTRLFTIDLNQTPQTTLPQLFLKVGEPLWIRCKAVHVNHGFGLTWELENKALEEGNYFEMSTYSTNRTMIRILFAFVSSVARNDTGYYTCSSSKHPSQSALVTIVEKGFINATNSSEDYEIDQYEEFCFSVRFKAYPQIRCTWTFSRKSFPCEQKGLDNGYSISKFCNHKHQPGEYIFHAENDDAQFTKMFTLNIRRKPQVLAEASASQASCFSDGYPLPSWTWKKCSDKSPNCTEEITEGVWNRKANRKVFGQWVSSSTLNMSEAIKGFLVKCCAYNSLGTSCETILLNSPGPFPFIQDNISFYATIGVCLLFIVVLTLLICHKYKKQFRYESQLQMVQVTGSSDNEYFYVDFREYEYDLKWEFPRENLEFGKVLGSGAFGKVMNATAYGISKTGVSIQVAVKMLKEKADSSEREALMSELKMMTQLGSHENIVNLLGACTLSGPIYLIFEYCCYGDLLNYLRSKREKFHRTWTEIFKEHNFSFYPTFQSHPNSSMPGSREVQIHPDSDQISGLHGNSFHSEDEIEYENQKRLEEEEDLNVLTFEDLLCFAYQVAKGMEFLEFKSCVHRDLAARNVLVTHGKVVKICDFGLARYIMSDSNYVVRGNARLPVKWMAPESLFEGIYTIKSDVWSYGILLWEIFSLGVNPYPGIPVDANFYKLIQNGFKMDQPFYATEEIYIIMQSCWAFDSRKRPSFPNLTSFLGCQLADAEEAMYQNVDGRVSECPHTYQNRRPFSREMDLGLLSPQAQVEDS

[16] = target: Vascular endothelial growth factor receptor 3 (Homo sapiens) (UniProt P35916); conditions: at 0.1 µM
Sequence of Vascular endothelial growth factor receptor 3 (Homo sapiens) (P35916 whole entry): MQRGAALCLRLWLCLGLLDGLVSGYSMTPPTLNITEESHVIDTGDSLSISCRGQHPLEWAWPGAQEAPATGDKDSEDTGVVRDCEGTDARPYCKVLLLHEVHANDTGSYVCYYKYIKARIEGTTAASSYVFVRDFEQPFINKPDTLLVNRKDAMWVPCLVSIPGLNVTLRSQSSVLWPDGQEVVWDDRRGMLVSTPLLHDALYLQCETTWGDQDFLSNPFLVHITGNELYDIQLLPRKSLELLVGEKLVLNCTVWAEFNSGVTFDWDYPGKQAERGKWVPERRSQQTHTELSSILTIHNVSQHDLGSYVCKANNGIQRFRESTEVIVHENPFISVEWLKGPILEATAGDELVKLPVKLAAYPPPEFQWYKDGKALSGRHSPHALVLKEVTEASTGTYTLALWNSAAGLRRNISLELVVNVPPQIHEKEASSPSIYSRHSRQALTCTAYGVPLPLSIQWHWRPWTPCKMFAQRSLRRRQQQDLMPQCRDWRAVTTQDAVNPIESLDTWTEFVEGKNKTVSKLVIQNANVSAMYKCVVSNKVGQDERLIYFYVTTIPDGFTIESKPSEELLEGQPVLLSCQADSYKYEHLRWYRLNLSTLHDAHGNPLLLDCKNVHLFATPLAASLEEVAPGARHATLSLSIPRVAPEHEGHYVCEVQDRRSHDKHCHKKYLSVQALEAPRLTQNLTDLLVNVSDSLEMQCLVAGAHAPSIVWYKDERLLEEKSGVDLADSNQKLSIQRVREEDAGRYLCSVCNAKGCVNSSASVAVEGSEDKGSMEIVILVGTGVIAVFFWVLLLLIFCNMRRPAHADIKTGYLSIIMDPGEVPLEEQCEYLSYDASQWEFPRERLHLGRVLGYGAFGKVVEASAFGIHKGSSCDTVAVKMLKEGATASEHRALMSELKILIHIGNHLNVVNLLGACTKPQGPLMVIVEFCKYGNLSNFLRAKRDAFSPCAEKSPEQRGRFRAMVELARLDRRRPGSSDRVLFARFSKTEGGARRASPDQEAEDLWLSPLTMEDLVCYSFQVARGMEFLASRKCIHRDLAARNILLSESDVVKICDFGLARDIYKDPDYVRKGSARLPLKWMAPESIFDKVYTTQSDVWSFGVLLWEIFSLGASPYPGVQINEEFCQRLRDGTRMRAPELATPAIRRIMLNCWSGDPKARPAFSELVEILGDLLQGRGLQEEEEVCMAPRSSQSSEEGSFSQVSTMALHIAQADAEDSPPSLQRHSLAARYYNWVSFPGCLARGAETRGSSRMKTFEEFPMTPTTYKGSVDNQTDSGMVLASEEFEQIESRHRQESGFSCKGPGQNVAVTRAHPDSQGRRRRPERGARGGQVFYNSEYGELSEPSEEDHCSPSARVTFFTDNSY

[17] = target: Vascular endothelial growth factor receptor 3 (Homo sapiens) (UniProt P35916); conditions: at 1 µM
[18] = target: Macrophage colony-stimulating factor 1 receptor (Homo sapiens) (UniProt P07333); conditions: at 0.1 µM
Sequence of Macrophage colony-stimulating factor 1 receptor (Homo sapiens) (P07333 whole entry): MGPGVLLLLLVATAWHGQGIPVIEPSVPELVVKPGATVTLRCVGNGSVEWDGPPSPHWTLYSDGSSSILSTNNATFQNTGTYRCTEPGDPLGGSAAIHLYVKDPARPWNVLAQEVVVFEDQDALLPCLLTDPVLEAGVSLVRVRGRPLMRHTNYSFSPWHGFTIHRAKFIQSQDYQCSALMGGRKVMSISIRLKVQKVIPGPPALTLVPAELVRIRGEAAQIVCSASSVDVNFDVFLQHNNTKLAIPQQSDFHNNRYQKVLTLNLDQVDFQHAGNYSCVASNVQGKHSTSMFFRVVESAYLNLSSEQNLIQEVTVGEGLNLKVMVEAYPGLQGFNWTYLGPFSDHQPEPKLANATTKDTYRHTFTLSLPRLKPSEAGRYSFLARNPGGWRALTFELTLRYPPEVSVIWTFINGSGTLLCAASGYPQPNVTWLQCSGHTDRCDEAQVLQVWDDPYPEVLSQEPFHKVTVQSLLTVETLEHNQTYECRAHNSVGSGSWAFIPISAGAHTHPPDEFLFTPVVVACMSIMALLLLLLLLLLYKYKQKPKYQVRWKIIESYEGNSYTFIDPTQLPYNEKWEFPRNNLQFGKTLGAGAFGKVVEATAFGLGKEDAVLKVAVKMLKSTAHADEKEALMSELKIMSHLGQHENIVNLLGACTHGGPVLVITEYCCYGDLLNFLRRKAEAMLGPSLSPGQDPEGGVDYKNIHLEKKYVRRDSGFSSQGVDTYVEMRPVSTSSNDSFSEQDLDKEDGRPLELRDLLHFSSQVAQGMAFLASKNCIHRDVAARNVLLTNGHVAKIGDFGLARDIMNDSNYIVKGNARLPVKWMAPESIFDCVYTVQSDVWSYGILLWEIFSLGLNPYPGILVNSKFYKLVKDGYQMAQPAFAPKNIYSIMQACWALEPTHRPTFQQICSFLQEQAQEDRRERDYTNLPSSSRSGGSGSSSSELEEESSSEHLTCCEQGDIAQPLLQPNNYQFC

[19] = target: Macrophage colony-stimulating factor 1 receptor (Homo sapiens) (UniProt P07333); conditions: at 1 µM
[20] = target: Tyrosine-protein kinase Fyn (Homo sapiens) (UniProt P06241); conditions: at 0.1 µM
Sequence of Tyrosine-protein kinase Fyn (Homo sapiens) (P06241 2-537 limits assumed): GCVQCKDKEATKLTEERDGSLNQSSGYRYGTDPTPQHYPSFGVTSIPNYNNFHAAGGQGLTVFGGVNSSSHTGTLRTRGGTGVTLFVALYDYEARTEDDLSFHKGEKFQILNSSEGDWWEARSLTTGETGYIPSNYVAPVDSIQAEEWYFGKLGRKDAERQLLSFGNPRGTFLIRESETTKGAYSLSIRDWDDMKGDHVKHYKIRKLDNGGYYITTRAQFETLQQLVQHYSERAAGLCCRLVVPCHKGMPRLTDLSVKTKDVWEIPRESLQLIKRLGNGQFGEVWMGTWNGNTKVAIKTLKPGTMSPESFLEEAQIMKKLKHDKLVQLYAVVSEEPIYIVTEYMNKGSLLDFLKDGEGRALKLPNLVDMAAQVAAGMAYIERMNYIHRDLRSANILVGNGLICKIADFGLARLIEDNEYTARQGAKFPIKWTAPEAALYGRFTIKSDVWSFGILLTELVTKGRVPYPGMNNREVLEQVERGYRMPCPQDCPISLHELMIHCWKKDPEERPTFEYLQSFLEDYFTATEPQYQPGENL

Compound | inhibition [1] | inhibition [2] | inhibition [3] | inhibition [4] | inhibition [5] | inhibition [6] | inhibition [7] | inhibition [8] | inhibition [9] | inhibition [10] | inhibition [11] | inhibition [12] | inhibition [13] | inhibition [14] | inhibition [15] | inhibition [16] | inhibition [17] | inhibition [18] | inhibition [19] | inhibition [20]
CCCN(CCS(C)(=O)=O)Cc1ccc(-c2ccc3ncnc(Nc4ccc(OCc5cccc(F)c5)c(Cl)c4)c3c2)o1 | 1.08% | 2.4% | 2.96% | 3.32% | 3.71% | -0.2% | 0.97% | 3.69% | 3.24% | 6.94% | 4.13% | 1.28% | 1.62% | 2.14% | 0.99% | -1.86% | -0.27% | 0.78% | 1% | 1.13%
CC1=C(C(=O)Nc2cc(Cl)c3[nH]ncc3c2)C(c2ccc(C(F)(F)F)cc2)CC(=O)N1 (stereo not given) | 5.11% | 2.99% | 3.61% | 4.1% | 4.83% | 2.7% | 2.6% | 4.35% | 3.32% | 5.83% | 8.4% | 4.17% | 4.12% | 5.88% | 1.66% | -0.3% | -1.34% | 5.21% | 1.8% | 0.13%
CNC(=O)c1cccc(C#Cc2cncnc2Nc2ccc(OCc3cccc(F)c3)c(Cl)c2)c1 | 1.01% | -0.52% | -1.06% | 0.09% | -0.96% | 1.08% | 1.68% | 0.01% | 0.48% | 0.64% | 4.28% | -0.42% | 0.52% | 3.66% | 0.94% | -2.07% | 3.4% | 1.48% | 7.16% | 1.46%
